Sequences and labels used below:
B1: PhoQ; a variant is named by its letters at X, in order, P23837 (parent)
chain: MKKLLRLFFPLSLRVRFLLATAAVVLVLSLAYGMVALIGYSVSFDKTTFRLLRGESNLFYTLAKWENNKLHVELPENIDKQSPTMTLIYDENGQLLWAQRDVPWLMKMIQPDWLKSNGFHEIEADVNDTSLLLSGDHSIQQQLQEVREDDDDAEMTHSVAVNVYPATSRMPKLTIVVVDTIPVELKSSYMVWSWFIYVLSANLLLVIPLLWVAAWWSLRPIEALAKEVRELEEHNRELLNPATTRELTSLVRNLNRLLKSERERYDKYRTTLTDLTHSLKTPLXXLQXXLRSLRSEKMSVSDAEPVMLEQISRISQQIGYYLHRASMRGGTLLSRELHPVAPLLDNLTSALNKVYQRKGVNISLDISPEISFVGEQNDFVEVMGNVLDNACKYCLEFVEISARQTDEHLYIVVEDDGPGIPLSKREVIFDRGQRVDTLRPGQGVGLAVAREITEQYEGKIVAGESMLGGARMEVIFGRQHSAPKDE

Over roughly 140,000 sequences, “enrichment ratio after two sorts for PhoP signalling” has its median near 0; the highest 2% begin near 11. The sample holds the highest values, similar sequences and a random draw of the others, so the mix is not that of the screen.

The test covers variants of B1. The experiment in a line: enrichment ratio after two sorts for PhoP signalling (ratio (wild type AVST 3.29)); higher = more functional. Conditions: with PhoP (E. coli).
As to TMWP, the enrichment ratio is at most 0.25. With SLWP the figure was at most 0.25; with DKCH, at most 0.25; with VWNG, at most 0.25. For the variant TGSY, the enrichment ratio is 15.9. With RGSY the figure was at most 0.25; with ADSY, at most 0.25. In the case of GGSY it was at most 0.25; in that of AISY, 5.51. On to AKSY, for which the enrichment ratio came out at 2.91. With AGSY the figure was 14.7; with AQSY, 12.7. With AHSY the figure was at most 0.25. In the case of DTDV it was at most 0.25. Take WMKH: the enrichment ratio was at most 0.25. Consider MNKP, for which the enrichment ratio is at most 0.25.

As to RIYR, the enrichment ratio was at most 0.25. Take FFTK: the enrichment ratio was at most 0.25. With WFGI the figure was at most 0.25; with HTNW, at most 0.25.

KLTI: the enrichment ratio was at most 0.25.

MRHV: the enrichment ratio is at most 0.25. With KAGV the figure was at most 0.25. With MSHF, the enrichment ratio was determined as 2.07.

Regarding KSGV, the enrichment ratio is at most 0.25. In the case of MSHV it was 17.4. In the case of MSGV it was 13.8; in that of SEQA, at most 0.25; in that of GVVG, at most 0.25. In the case of LEYW it was at most 0.25; in that of RSAR, at most 0.25. For the variant EASM, the enrichment ratio is at most 0.25.

Consider FALQ, for which the enrichment ratio was 7.48. With MALQ the figure was 13.1. For TSLQ, the enrichment ratio worked out at 16.4. With FDLQ, the enrichment ratio was at most 0.25.

WILQ: the enrichment ratio is at most 0.25.

As to MPLQ, the enrichment ratio was at most 0.25. In the case of FILQ it was 11.5; in that of FIMQ, at most 0.25. In the case of FQLQ it was 17.7. In the case of NSLQ it was 0.291; in that of FPLQ, at most 0.25; in that of FITA, at most 0.25. In the case of TPCV, the enrichment ratio is at most 0.25. In the case of HIPN it was at most 0.25; in that of WRHY, at most 0.25; in that of GDYV, at most 0.25. In the case of LQVN it was at most 0.25; in that of DQMY, at most 0.25; in that of VHFI, at most 0.25. In the case of FDRQ it was at most 0.25; in that of LRHY, at most 0.25; in that of FCLQ, 6.86. For the variant KSLQ, the enrichment ratio was at most 0.25. Turning to FSLQ, the enrichment ratio amounted to 11.8. With LNSK the figure was at most 0.25; with TCYA, 1.75; with VECM, 0.698. In the case of TCYM it was 12.1; in that of TCNM, 1.24. In the case of QECM it was at most 0.25; in that of TCGM, 15.3; in that of TCIM, 0.447. In the case of TCCM, the enrichment ratio was found to be 20. For TCWM, the enrichment ratio was at most 0.25. For the variant TCTM, the enrichment ratio turned out to be 21.1.

Regarding FCTM, the enrichment ratio is at most 0.25.

For TCYN, the enrichment ratio is 3.25.

Regarding IMKY, the enrichment ratio was at most 0.25.

Turning to VMEY, the enrichment ratio was at most 0.25. With TYKQ the figure was at most 0.25. As for IGCI, the enrichment ratio is at most 0.25. As for THAC, the enrichment ratio is 6.19.

For SQFC, the enrichment ratio was at most 0.25. With WRVD the figure was at most 0.25; with ISHC, at most 0.25; with YTMN, at most 0.25. In the case of EMDR it was at most 0.25; in that of DSWL, at most 0.25. With RECW the figure was at most 0.25. With FMGG, the enrichment ratio was at most 0.25. In the case of EQVK it was at most 0.25. Regarding VECQ, the enrichment ratio worked out at 8.23. With TCCK the figure was 21.6.

TCCI: the enrichment ratio was determined as 7.17. Consider TCKQ, for which the enrichment ratio is at most 0.25. Turning to TCCQ, the enrichment ratio is 12.5. With VECK the figure was at most 0.25; with TDEN, at most 0.25; with QTMG, at most 0.25. In the case of DPLR it was at most 0.25. In the case of SCTS it was 14.9. For the variant SCTD, the enrichment ratio was at most 0.25. With SCTK the figure was 7.2; with SCTC, 7.94. With SCTA the figure was 12.7. With SCTH the figure was 9.21; with LRRQ, at most 0.25.

In the case of NIGG, the enrichment ratio was at most 0.25. Turning to LVAY, the enrichment ratio was at most 0.25.

Regarding HFFS, the enrichment ratio is at most 0.25.

In the case of PHFW, the enrichment ratio is at most 0.25. With MIAF the figure was 14; with KMAF, at most 0.25. Regarding SCAF, the enrichment ratio amounted to 16.3. In the case of KCAF it was at most 0.25. In the case of MCAF it was 32.1; in that of MMAF, 13.

With MSAF, the enrichment ratio was found to be 3.4. Regarding MKAF, the enrichment ratio is at most 0.25.

Turning to SRAF, the enrichment ratio is at most 0.25.

As to STAF, the enrichment ratio was 7.65.

Turning to WIAF, the enrichment ratio was at most 0.25. On to MAAF, for which the enrichment ratio was at most 0.25. In the case of LHIP it was at most 0.25; in that of RPYE, at most 0.25; in that of AWSD, at most 0.25. In the case of WEIC it was at most 0.25; in that of FTRG, at most 0.25.

On to AQMD, for which the enrichment ratio is at most 0.25.

Consider LIFC, for which the enrichment ratio was at most 0.25. In the case of PKNW it was at most 0.25. In the case of FRIG it was at most 0.25; in that of LEYC, 4.32; in that of WRGG, at most 0.25.

With TYMG, the enrichment ratio turned out to be 14.3.

Take TYHG: the enrichment ratio is at most 0.25.

TYCE: the enrichment ratio is at most 0.25. With TYVG the figure was 0.756. In the case of TYCA it was 12.1; in that of TYCI, at most 0.25. In the case of FWCS it was 1.37; in that of HQAE, at most 0.25.

For the variant APEP, the enrichment ratio was at most 0.25. In the case of AHCL it was 9.7. In the case of VCCY it was at most 0.25; in that of KCCC, at most 0.25. With ACCK the figure was 12.8.

Regarding ACCY, the enrichment ratio came to 19.6.

Regarding KCCY, the enrichment ratio is at most 0.25. In the case of ACFH it was at most 0.25.

On to ACCA, for which the enrichment ratio worked out at 7.21. With ACCS the figure was 2.23. On to ACCI, for which the enrichment ratio was determined as 26.9.

Consider ACCC, for which the enrichment ratio worked out at 34.1.

Regarding YDTQ, the enrichment ratio was at most 0.25. In the case of GRPL it was at most 0.25; in that of KEDR, at most 0.25. With FEMC the figure was 10.8; with IQYT, at most 0.25; with DHLG, at most 0.25. With NLYQ the figure was at most 0.25.
